Screen size: about 5,500 compounds; about 2,000 (36%) were called active. Another 18% or so got no clear call; they are omitted. Cut-off read from the data, not from the text of the source: active = normalized growth mostly below about 0.91 (no sharp cut-off); inconclusive = no clear call, values can overlap the other calls; inactive = mostly above about 0.92. The list shows a part of the results.
Experiment: chemical genetic growth profiling, strain panel (AID 1159580);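 note: tested at 20 µM; growth read once vehicle control cultures reached saturation at 30 °C; 1 = growth at the plate median or of vehicle wells; lower values mean less growth of the strain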
Details: growth OD
[1] = S. cerevisiae deletion strains, locus YDR150W, strain NUM1, hits give low values
[2] = S. cerevisiae deletion strains, locus YGR078C, strain PAC10, hits give low values
[3] = S. cerevisiae deletion strains, locus YNL128W, strain TEP1, hits give low values
[4] = S. cerevisiae deletion strains, locus YNL153C, strain GIM3, hits give low values
[5] = S. cerevisiae deletion strains, locus YNL322C, strain KRE1, hits give low values

Measured: normalized growth

CCOC(=O)CC(SP(=S)(OC)OC)C(=O)OCC (stereo not drawn)
inactive: S. cerevisiae deletion strains, locus YAL013W, strain DEP1, hits give low values 1.02 | S. cerevisiae deletion strains, locus YBR021W, strain FUR4, hits give low values 1.01 | S. cerevisiae deletion strains, locus YBR229C, strain ROT2, hits give low values 1.01 | S. cerevisiae deletion strains, locus YCL029C, strain bik1, hits give low values 1.01 | S. cerevisiae deletion strains, locus YDL035C, strain GPR1, hits give low values 1.02 | S. cerevisiae deletion strains, locus YDL074C, strain BRE1, hits give low values 0.996 | S. cerevisiae deletion strains, locus YDL101C, strain DUN1, hits give low values 1 | S. cerevisiae deletion strains, locus YDL134C, strain PPH21, hits give low values 1.01 | S. cerevisiae deletion strains, locus YDL185W, strain tfp1, hits give low values 1.02 | S. cerevisiae deletion strains, locus YDL192W, strain arf1, hits give low values 1 | S. cerevisiae deletion strains, locus YDR101C, strain arx1, hits give low values 0.998 | [1] 0.996 | S. cerevisiae deletion strains, locus YDR162C, strain NBP2, hits give low values 1.01 | S. cerevisiae deletion strains, locus YDR318W, strain mcm21, hits give low values 1.02 | S. cerevisiae deletion strains, locus YDR388W, hits give low values 1.01 | S. cerevisiae deletion strains, locus YDR502C, strain sam2, hits give low values 0.998 | S. cerevisiae deletion strains, locus YEL061C, strain CIN8, hits give low values 1.01 | S. cerevisiae deletion strains, locus YER110C, hits give low values 1.01 | S. cerevisiae deletion strains, locus YER155C, strain BEM2, hits give low values 1.02 | S. cerevisiae deletion strains, locus YER167W, strain BCK2, hits give low values 1.02 | S. cerevisiae deletion strains, locus YGL078C, strain dbp3, hits give low values 0.998 | S. cerevisiae deletion strains, locus YGL086W, strain mad1, hits give low values 1 | S. cerevisiae deletion strains, locus YGL248W, strain PDE1, hits give low values 1.01 | [2] 1.01 | S. cerevisiae deletion strains, locus YGR135W, strain pre9, hits give low values 0.994 | S. cerevisiae deletion strains, locus YGR229C, strain SMI1, hits give low values 1.02 | S. cerevisiae deletion strains, locus YGR252W, strain gcn5, hits give low values 1 | S. cerevisiae deletion strains, locus YHR030C, strain SLT2, hits give low values 1.02 | S. cerevisiae deletion strains, locus YHR079C, strain IRE1 (second series), hits give low values 1.01 | S. cerevisiae deletion strains, locus YHR094C, strain hxt1, hits give low values 1.01 | S. cerevisiae deletion strains, locus YHR129C, strain ARP1, hits give low values 1.02 | S. cerevisiae deletion strains, locus YHR200W, strain rpn10, hits give low values 1.01 | S. cerevisiae deletion strains, locus YIL066C, strain RNR3, hits give low values 1.04 | S. cerevisiae deletion strains, locus YIL073C, strain SPO22, hits give low values 1.09 | S. cerevisiae deletion strains, locus YIL125W, strain kgd1, hits give low values 0.998 | S. cerevisiae deletion strains, locus YIR030C, strain dcg1, hits give low values 1 | S. cerevisiae deletion strains, locus YJL095W, strain BCK1, hits give low values 1.02 | S. cerevisiae deletion strains, locus YJL134W, strain LCB3, hits give low values 1.01 | S. cerevisiae deletion strains, locus YJL168C, strain set2, hits give low values 1.01 | S. cerevisiae deletion strains, locus YJL187C, strain SWE1 (second series), hits give low values 1.01 | S. cerevisiae deletion strains, locus YJR043C, strain POL32, hits give low values 1.01 | S. cerevisiae deletion strains, locus YJR075W, strain HOC1, hits give low values 1.01 | S. cerevisiae deletion strains, locus YKL009W, strain mrt4, hits give low values 1.01 | S. cerevisiae deletion strains, locus YKL068W, hits give low values 1.01 | S. cerevisiae deletion strains, locus YKL085W, strain MDH1 (second series), hits give low values 1.01 | S. cerevisiae deletion strains, locus YKL085W, strain MDH1, hits give low values 1.01 | S. cerevisiae deletion strains, locus YKL190W, strain CNB1, hits give low values 1.01 | S. cerevisiae deletion strains, locus YKR001C, strain vps1, hits give low values 1.02 | S. cerevisiae deletion strains, locus YLR039C, strain RIC1, hits give low values 1.06 | S. cerevisiae deletion strains, locus YLR058C, strain SHM2, hits give low values 1.02 | S. cerevisiae deletion strains, locus YLR102C, strain apc9, hits give low values 1.01 | S. cerevisiae deletion strains, locus YLR262C, strain YPT6, hits give low values 1.04 | S. cerevisiae deletion strains, locus YLR268W, strain sec22, hits give low values 0.997 | S. cerevisiae deletion strains, locus YLR330W, strain CHS5, hits give low values 1.01 | S. cerevisiae deletion strains, locus YLR342W, strain FKS1 (second series), hits give low values 1.07 | S. cerevisiae deletion strains, locus YLR371W, strain rom2, hits give low values 1.01 | S. cerevisiae deletion strains, locus YLR418C, strain cdc73, hits give low values 0.988 | S. cerevisiae deletion strains, locus YML016C, strain PPZ1, hits give low values 1.01 | S. cerevisiae deletion strains, locus YML032C, strain rad52, hits give low values 1 | S. cerevisiae deletion strains, locus YML124C, strain tub3, hits give low values 1.01 | S. cerevisiae deletion strains, locus YMR078C, strain ctf18, hits give low values 1.02 | S. cerevisiae deletion strains, locus YMR223W, strain ubp8, hits give low values 1.01 | S. cerevisiae deletion strains, locus YMR263W, strain SAP30, hits give low values 1.01 | S. cerevisiae deletion strains, locus YMR307W, strain GAS1, hits give low values 1.05 | S. cerevisiae deletion strains, locus YNL067W, strain RPL9B, hits give low values 0.998 | [3] 1 | [4] 1.01 | S. cerevisiae deletion strains, locus YNL233W, strain BNI4, hits give low values 1 | S. cerevisiae deletion strains, locus YNL250W, strain rad50, hits give low values 1.01 | S. cerevisiae deletion strains, locus YNL271C, strain bni1, hits give low values 1.02 | S. cerevisiae deletion strains, locus YNL298W, strain CLA4, hits give low values 1.02 | S. cerevisiae deletion strains, locus YNL307C, strain MCK1, hits give low values 1.02 | [5] 1.01 | S. cerevisiae deletion strains, locus YNR052C, strain pop2, hits give low values 1 | S. cerevisiae deletion strains, locus YOL006C, strain TOP1, hits give low values 1.02 | S. cerevisiae deletion strains, locus YOL012C, strain htz1 0.831 | S. cerevisiae deletion strains, locus YOL147C, strain pex11, hits give low values 1.01 | S. cerevisiae deletion strains, locus YOR061W, strain CKA2, hits give low values 1 | S. cerevisiae deletion strains, locus YOR069W, strain VPS5, hits give low values 1.01 | S. cerevisiae deletion strains, locus YOR136W, strain idh2, hits give low values 1 | S. cerevisiae deletion strains, locus YOR144C, strain elg1, hits give low values 1 | S. cerevisiae deletion strains, locus YOR184W, strain ser1, hits give low values 1.02 | S. cerevisiae deletion strains, locus YOR316C, strain cot1, hits give low values 1 | S. cerevisiae deletion strains, locus YPL055C, strain LGE1, hits give low values 1 | S. cerevisiae deletion strains, locus YPL241C, strain CIN2, hits give low values 1.01 | S. cerevisiae deletion strains, locus YPR119W, strain clb2, hits give low values 1 | S. cerevisiae deletion strains, locus YPR141C, strain kar3, hits give low values 1 | S. cerevisiae deletion strains, locus YPR163C, strain tif3, hits give low values 1.01 | S. cerevisiae deletion strains, locus YPR167C, strain met16, hits give low values 1.01 | S. cerevisiae deletion strains, strain wtn01, hits give low values 0.996 | S. cerevisiae strains, strain wild type, hits give low values 1.01

CCCOC(=O)c1c(-c2ccccc2)nc(CC)c(C(=O)SCC)c1CCC
inactive: S. cerevisiae deletion strains, locus YAL040C, strain CLN3, hits give low values 1.04 | S. cerevisiae deletion strains, locus YCL061C, strain MRC1 (second series), hits give low values 1 | [1] 1.01 | S. cerevisiae deletion strains, locus YDR363W, strain ESC2, hits give low values 0.982 | S. cerevisiae deletion strains, locus YER002W, strain NOP16, hits give low values 1.01 | [2] 0.974 | [3] 1.09 | [4] 1.02 | S. cerevisiae deletion strains, locus YNL197C, strain WHI3, hits give low values 1.02 | S. cerevisiae deletion strains, locus YNL224C, strain SQS1, hits give low values 1.04 | [5] 0.993 | S. cerevisiae deletion strains, locus YOR083W, strain WHI5 (second series), hits give low values 1.09

Source: PubChem BioAssay AID1159580 (chemical genetic matrix, 2015)
